Assay outcomes deposited in PubChem by National Center for Advancing Translational Sciences (NCATS).
aSyn yeast inh – rescues yeast growth from alpha-synuclein toxicity. 370,000 compounds, 0.14% hits. Potency, µM (series often up to 46.1 µM), inactives show at the highest dose growth rescue (activation), actives largely listed as activators. Yeast expressing alpha-synuclein, growth rescue, BacTiter-Glo, 24 h; also: % of control where 0% means no effect; nearly all actives have a fitted effect of over 65% in size
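Readout is rescue of growth in alpha-synuclein-expressing yeast, so inhibitors of toxicity appear as activators. Growth after 24 hr at 30 deg C in galactose medium is quantified by luminescence.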
FUS suppressor – FUS proteinopathy suppression in yeast | S. cerevisiae FUS-expressing, growth rescue, OD600, 24 h | Potency, µM (top dose mostly 76.6 µM), hits mostly activators | 390,000 compounds, 0.24% hits | AID 1347120;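 also: plate controls were DMSO vehicle for no effect and reference control for full effect; nearly all actives have a fitted effect of over 55% in size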
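Toxicity suppression screen in FUS-yeast. Cells induced with 2% galactose, starting OD 0.005, treated 24hr at 30C with compounds at multiple final concentrations; growth by OD600.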
Abeta rescue – restores growth of yeast expressing A-beta42 peptide | yeast expressing A-beta42, growth rescue, OD600, 48 h; response scale: 0% DMSO, 100% iron-clioquinol control | Potency, µM (doses to about 46.1 µM), actives largely listed as activators | 410,000 compounds, 0.063% hits; also: nearly all actives have a fitted effect of over 55% in size
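Growth rescue measured by 600 nm absorbance after 48 h yeast culture at 30 C with compound. Values normalized between DMSO and an equimolar ferric chloride plus clioquinol control.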
TDP-43 yeast inh – TDP-43 toxicity inhibition in yeast | TDP-43 expressing yeast growth rescue, BacTiter-Glo, 24 h | Potency, µM (series often up to 46.1 µM), for inactives: top-dose growth rescue (activation), hits mostly activators | 410,000 compounds, 1.8% hits; also: % of control where 0% means no effect; nearly all actives have a fitted effect of over 50% in size
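Galactose-induced TDP-43 yeast, OD600=0.02, compound pinned; 24 hr, 30 deg C; BacTiter-Glo luminescence for growth. Inhibitors of TDP-43 toxicity read as activators.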
The depositor's hits bear a star. Only some compounds are listed: those with a hit (about 2.1% of all), similar ones and a draw of the others. Calls follow the shape of the dose curve; as a rule, active = well fitted curve in the direction sought with a large enough effect; inconclusive = small, poorly fitted or top-dose-only effect, or another doubt; inactive = no such curve, though single readings can be large; an effect the other way counts as inactive or inconclusive. Potency is read from the fitted curve at half-maximal effect.

Results for CC(C)N(C(=O)[C@H]1CC(CC(=O)NCCC2=CCCCC2)C(=O)N2CCc3c([nH]c4ccccc34)[C@]12C)C(C)C (some centres not stated) ?
aSyn yeast inh: inconclusive; FUS suppressor: inconclusive; Abeta rescue: inactive; TDP-43 yeast inh: 35µM*

Results for CN(C(=O)Cn1ncc2c1-c1ccccc1OC2)c1ccc(Br)cc1 ?
FUS suppressor: inactive; Abeta rescue: inactive; TDP-43 yeast inh: 18µM*

What do the screens show for `S=C(NCc1ccc2c(c1)OCO2)NCc1ccc2c(c1)OCO2`?
aSyn yeast inh: 7%; FUS suppressor: inactive; Abeta rescue: inactive; TDP-43 yeast inh: -13%

Results for CC(COc1ccc(C#N)cc1)CN1CCC(C(O)(c2ccccc2)c2ccccc2)CC1 (configuration not stated) ?
FUS suppressor: inactive

What do the screens show for `CC(C)(C)C(=O)NC(=S)Nc1cc(C(F)(F)F)ccc1N1CCOCC1`?
aSyn yeast inh: 19%; FUS suppressor: inactive; Abeta rescue: inactive; TDP-43 yeast inh: 4%

What do the screens show for `O=C(NCCc1csc(-c2cccc(F)c2)n1)c1cccs1`?
FUS suppressor: inactive; Abeta rescue: inactive; TDP-43 yeast inh: 16µM*

Results for Cc1cc(-c2ccc(S(=O)(=O)Nc3ccc(Cl)cc3C)cc2)on1 ?
FUS suppressor: inactive; Abeta rescue: inactive; TDP-43 yeast inh: 16µM*

How did Cc1nn(C)c(Nc2ccc(Br)cc2)c1Br do in these assays?
aSyn yeast inh: inconclusive; FUS suppressor: inactive; Abeta rescue: inconclusive; TDP-43 yeast inh: 18µM*

How did O=C(COc1ccccc1)Nc1nnc(-c2ccc(F)cc2)o1 do in these assays?
aSyn yeast inh: 18µM*; FUS suppressor: inactive; Abeta rescue: inconclusive; TDP-43 yeast inh: inconclusive

How did O=c1c2c3c(sc2ncn1-n1cccc1)CCCCC3 do in these assays?
aSyn yeast inh: 7%; FUS suppressor: inactive; Abeta rescue: inactive; TDP-43 yeast inh: 13µM*

Results for COc1cccc(NC(=O)c2cc(-c3ccccn3)nc3ccccc23)c1 ?
aSyn yeast inh: -3%; Abeta rescue: inactive; TDP-43 yeast inh: 25µM*

Results for O=C(COc1ccccc1C(=O)Nc1ccccc1F)Nc1ccc(Br)cc1 ?
aSyn yeast inh: -11%

What do the screens show for `Cc1ccc(Cl)c2sc(N3CCN(C(=O)C4CC4)CC3)nc12`?
FUS suppressor: inconclusive; Abeta rescue: inactive; TDP-43 yeast inh: 14µM*

How did CCOc1ccc(Nc2ncnc3onc(-c4ccc(Cl)cc4)c23)cc1 do in these assays?
FUS suppressor: inactive; Abeta rescue: inactive; TDP-43 yeast inh: 22µM*

What do the screens show for `Cc1ccc(-n2c(SCC(=O)Nc3ccc(Oc4ccccc4)cc3)nnc2-c2ccco2)cc1`?
FUS suppressor: inactive

How did Cc1[nH]n(-c2ccccc2)c(=O)c1/C=N/N1C(=O)c2ccc3c4c(ccc(c24)C1=O)CC3 do in these assays?
aSyn yeast inh: 25µM*; FUS suppressor: inactive; Abeta rescue: 8.9µM*; TDP-43 yeast inh: 5µM*

What do the screens show for `C=CCNC(=S)N1CCC2CC1c1c(Cl)cccc12` (configuration not stated)?
aSyn yeast inh: 12%; FUS suppressor: inactive; Abeta rescue: inconclusive; TDP-43 yeast inh: 27%

Results for COC(=O)[C@@]12C[C@@H](CC(=O)NCc3cccc(C(F)(F)F)c3)C(=O)N(Cc3ccc4c(c3)OCO4)C1=CCC(C)(C)C2 ?
aSyn yeast inh: 0%; FUS suppressor: inconclusive; Abeta rescue: inactive; TDP-43 yeast inh: 0%

How did c1ccc(CN2CCN(c3ncnc4sccc34)CC2)cc1 do in these assays?
FUS suppressor: inactive

How did COc1ccc(/C(N)=N/OC(=O)CN(C)S(=O)(=O)c2ccccc2)cc1 do in these assays?
aSyn yeast inh: 4%; FUS suppressor: inactive; Abeta rescue: inactive; TDP-43 yeast inh: 13µM*

Results for CCOC(=O)[C@@]12CCCC3=C1N(CCC3)C(=O)[C@H]2CC(=O)NCCCOC ?
FUS suppressor: inactive

How did O=C(CCl)NCc1cc(-c2ccc(Cl)cc2)no1 do in these assays?
aSyn yeast inh: -8%; FUS suppressor: inactive; Abeta rescue: inactive; TDP-43 yeast inh: 10µM*

Results for COC(=O)C1CN(Cc2cn(CCOC(C)=O)nn2)CCS(=O)(=O)N1Cc1ccc(Cl)cc1 (configuration not stated) ?
FUS suppressor: inactive

How did CC(C)OCc1cc(CN2CCN(c3cccc(C(F)(F)F)c3)CC2)c(O)c2ncccc12 do in these assays?
FUS suppressor: inactive; Abeta rescue: inactive; TDP-43 yeast inh: 0%

What do the screens show for `CCn1cc(C(=O)N2CCN(c3ccc(OC)cc3)CC2)c2cc(OC)c(OC)cc2c1=O`?
aSyn yeast inh: 3%; FUS suppressor: inactive; Abeta rescue: inactive; TDP-43 yeast inh: 22%

What do the screens show for `CC(C)N(C)C1CCN(S(=O)(=O)c2ccc3[nH]c(=O)ccc3c2)CC1`?
aSyn yeast inh: -9%; FUS suppressor: inactive; Abeta rescue: inactive; TDP-43 yeast inh: 16%

How did CCOC(=O)CC[C@@]1(C(=O)OCC)C[C@@H](CC(=O)NCc2cccs2)C(=O)N2CCCC=C21 do in these assays?
FUS suppressor: inactive

Results for O=C(NC(=S)Nc1ccc(F)cc1)C1CCCCC1 ?
aSyn yeast inh: -6%; FUS suppressor: inactive; Abeta rescue: 5µM*; TDP-43 yeast inh: 22%

What do the screens show for `N/C(=N\OC(=O)CC1CCCCC1)c1ccc([N+](=O)[O-])cc1`?
aSyn yeast inh: -6%; Abeta rescue: inactive; TDP-43 yeast inh: 18µM*

Results for N=C1SCC(=O)N1c1ncc(Cc2ccc(F)cc2)s1 ?
aSyn yeast inh: 10%; FUS suppressor: inactive; Abeta rescue: inconclusive; TDP-43 yeast inh: 10µM*

How did Cc1ccc(NC(=O)CCSc2nnnn2-c2ccc3c(c2)OCO3)cc1C do in these assays?
aSyn yeast inh: 14%; FUS suppressor: inactive; Abeta rescue: inactive; TDP-43 yeast inh: 18µM*

Results for COc1ccc2sc(N(Cc3cccnc3)C(=O)c3cccs3)nc2c1 ?
FUS suppressor: inactive; Abeta rescue: inactive; TDP-43 yeast inh: 18%

What do the screens show for `CCCCC(=O)NC(=S)Nc1cc([N+](=O)[O-])ccc1OC`?
aSyn yeast inh: -15%; FUS suppressor: inactive; Abeta rescue: inactive; TDP-43 yeast inh: 7.1µM*

What do the screens show for `CC(=O)c1c(C)[nH]c(C(=O)/C(C#N)=C/c2cccc(C)c2)c1C`?
aSyn yeast inh: -8%; FUS suppressor: inactive; Abeta rescue: inactive; TDP-43 yeast inh: 8%

Results for Cc1ccc(C)c(CSC2=NC(C)(C)Nc3ccccc32)c1 ?
FUS suppressor: inactive; Abeta rescue: inactive; TDP-43 yeast inh: 15%

Results for O=S(=O)(NCC(c1cccs1)S(=O)(=O)c1ccccc1)c1ccccc1 (configuration not stated) ?
FUS suppressor: inactive; Abeta rescue: inactive; TDP-43 yeast inh: 2.8µM*

How did CN(C(=O)CNC(=O)c1ccccc1OCC(=O)Nc1ccc(I)cc1)c1ccccc1 do in these assays?
FUS suppressor: inactive
